Laboratory results from PubChem BioAssay (NCATS).
Inconclusive results are not listed. Entries that show only a call come without a potency. Values without a mark were called inactive. The source made the active and inactive calls. Calls follow the shape of the dose curve; as a rule, active = well fitted curve in the direction sought with a large enough effect; inconclusive = small, poorly fitted or top-dose-only effect, or another doubt; inactive = no such curve, though single readings can be large; an effect the other way counts as inactive or inconclusive.

What was measured:
[1] = biological target: Rap guanine nucleotide exchange factor 3 (Homo sapiens) (UniProt O95398); test: Confirmatory qHTS for agonist of cAMP-regulated guanine nucleotide exchange factor 3 (EPAC1) (AID 1645881);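 also: EPAC1 catalysed release of BODIPY-GDP from Rap1B seen as fluorescence loss; nearly all actives have a fitted effect of over 75% in size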
Sequence of Rap guanine nucleotide exchange factor 3 (Homo sapiens) (O95398 whole entry, looked up): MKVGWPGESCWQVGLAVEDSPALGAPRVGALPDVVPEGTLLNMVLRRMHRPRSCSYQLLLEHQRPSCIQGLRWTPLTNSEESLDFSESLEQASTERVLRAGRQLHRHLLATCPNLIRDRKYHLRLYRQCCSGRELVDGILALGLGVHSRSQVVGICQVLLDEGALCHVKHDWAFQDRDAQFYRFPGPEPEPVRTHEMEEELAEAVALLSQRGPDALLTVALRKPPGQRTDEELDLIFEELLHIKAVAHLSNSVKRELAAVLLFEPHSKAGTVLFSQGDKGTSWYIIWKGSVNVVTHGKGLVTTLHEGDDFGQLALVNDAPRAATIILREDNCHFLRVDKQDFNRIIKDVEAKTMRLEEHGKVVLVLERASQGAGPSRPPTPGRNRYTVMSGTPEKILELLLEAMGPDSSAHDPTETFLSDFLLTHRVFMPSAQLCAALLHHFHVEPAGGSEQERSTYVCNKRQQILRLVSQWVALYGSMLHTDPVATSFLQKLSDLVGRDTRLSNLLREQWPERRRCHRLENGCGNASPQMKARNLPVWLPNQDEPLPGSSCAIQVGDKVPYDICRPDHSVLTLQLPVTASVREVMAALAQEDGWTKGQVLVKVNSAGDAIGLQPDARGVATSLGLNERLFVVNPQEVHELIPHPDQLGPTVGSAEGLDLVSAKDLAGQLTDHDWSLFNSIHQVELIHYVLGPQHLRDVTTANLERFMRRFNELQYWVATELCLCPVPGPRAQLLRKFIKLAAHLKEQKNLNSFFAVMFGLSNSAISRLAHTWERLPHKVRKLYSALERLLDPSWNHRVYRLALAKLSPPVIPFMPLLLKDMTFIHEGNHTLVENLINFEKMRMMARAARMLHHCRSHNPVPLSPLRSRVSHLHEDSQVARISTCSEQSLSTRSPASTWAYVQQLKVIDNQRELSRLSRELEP

[2] = biological target: Rap guanine nucleotide exchange factor 4 (Homo sapiens) (UniProt Q8WZA2); test: Confirmatory qHTS for agonist of cAMP-regulated guanine nucleotide exchange factor 4 (EPAC2) (AID 1645884);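 also: nucleotide exchange releases bodipy-GDP from Rap1 and this lowers its fluorescence; nearly all actives have a fitted effect of over 65% in size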
Sequence of Rap guanine nucleotide exchange factor 4 (Homo sapiens) (Q8WZA2 whole entry, looked up): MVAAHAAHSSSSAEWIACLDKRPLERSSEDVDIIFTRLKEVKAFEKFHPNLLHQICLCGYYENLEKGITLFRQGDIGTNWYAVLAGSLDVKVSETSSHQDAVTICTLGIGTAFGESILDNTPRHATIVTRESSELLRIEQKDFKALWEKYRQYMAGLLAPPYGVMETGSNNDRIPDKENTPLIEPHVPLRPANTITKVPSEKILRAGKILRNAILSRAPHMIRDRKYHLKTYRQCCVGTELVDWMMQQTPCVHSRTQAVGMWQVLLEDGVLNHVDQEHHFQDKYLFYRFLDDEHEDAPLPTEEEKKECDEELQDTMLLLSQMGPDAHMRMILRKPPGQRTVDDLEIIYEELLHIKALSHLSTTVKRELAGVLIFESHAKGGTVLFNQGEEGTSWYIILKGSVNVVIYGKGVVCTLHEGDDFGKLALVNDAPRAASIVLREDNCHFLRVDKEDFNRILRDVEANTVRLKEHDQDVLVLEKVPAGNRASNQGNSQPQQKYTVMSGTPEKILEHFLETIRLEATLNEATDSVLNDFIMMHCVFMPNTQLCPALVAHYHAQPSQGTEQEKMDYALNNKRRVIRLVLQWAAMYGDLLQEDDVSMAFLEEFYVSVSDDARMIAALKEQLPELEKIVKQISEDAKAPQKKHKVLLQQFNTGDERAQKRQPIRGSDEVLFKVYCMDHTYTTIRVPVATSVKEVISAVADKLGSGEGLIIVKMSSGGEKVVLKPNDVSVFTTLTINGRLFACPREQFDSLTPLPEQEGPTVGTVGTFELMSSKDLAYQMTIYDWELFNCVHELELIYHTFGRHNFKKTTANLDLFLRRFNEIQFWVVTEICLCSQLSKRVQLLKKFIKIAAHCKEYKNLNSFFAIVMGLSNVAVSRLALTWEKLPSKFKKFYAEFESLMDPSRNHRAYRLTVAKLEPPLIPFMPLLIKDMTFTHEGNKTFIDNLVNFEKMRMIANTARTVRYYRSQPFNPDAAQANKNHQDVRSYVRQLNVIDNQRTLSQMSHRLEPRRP

[3] = biological target: Rap guanine nucleotide exchange factor 4 (Homo sapiens) (UniProt Q8WZA2); test: Confirmatory qHTS for antagonist of cAMP-regulated guanine nucleotide exchange factor 4 (EPAC2) (AID 1645885); also: nearly all actives have a fitted effect of over 25% in size; also: potency is read from the fitted curve at half-maximal effect
[4] = biological target: Rap guanine nucleotide exchange factor 3 (Homo sapiens) (UniProt O95398); test: Counterscreen qHTS for antagonist of cAMP-regulated guanine nucleotide exchange factor 3 (EPAC1) (AID 1645888);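 also: fluorescence loss as bound BODIPY-GDP is released from Rap1B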
Outline: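 Measured: fluorescence of BODIPY-GDP bound to Rap1B, which falls as exchange proceeds. Conditions include 50 uM competing GDP, 5 and 30 min reads, and a later cAMP challenge for antagonist detection.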

Cc1cc(O)cc(C)c1NS(=O)(=O)c1ccc2ccccc2c1
Potency [1]: inactive
Potency [2]: inactive
Potency [3]: inactive
Potency [4]: inactive

Cc1cc(CSc2ccc(Cl)cc2)ccc1N
Potency [1]: inactive
Potency [2]: inactive
Potency [3]: inactive
Potency [4]: inactive

Cn1cccc1C(=O)NC(=O)COC(=O)c1ccc(S(C)(=O)=O)c([N+](=O)[O-])c1
Potency [1]: inactive
activation [2]: -3.13% [at 17.1 µM, percent relative to cAMP agonist control]
Potency [3]: inactive
activity change, negative = inhibition [4]: -20.5% [at 30.8 µM]

Cc1ccc(NC(=O)CC2S/C(=N/N=C3\CCCc4ccccc43)NC2=O)cc1 (centres undefined)
Potency [1]: inactive
activation [2]: 0% [at 17.1 µM, percent relative to cAMP agonist control]
Potency [3]: inactive
activity change, negative = inhibition [4]: -9.99% [at 30.8 µM]

Cc1cccc(C(=O)OCC(=O)c2ccc(CC(=O)N3CCOCC3)s2)c1C
Potency [1]: inactive
Potency [2]: inactive
Potency [3]: inactive
Potency [4]: inactive

O=C(O)c1ccc(/C=N/NC(=O)c2cc(-c3ccc4c5c(cccc35)CC4)n[nH]2)cc1
Potency [1]: inactive
Potency [2]: inactive
Potency [3]: inactive
Potency [4]: inactive

O=C(CN1C(=O)/C(=C2/SC(=S)N(CCS(=O)(=O)O)C2=O)c2ccccc21)Nc1cccc(C(F)(F)F)c1
Potency [1]: inactive
activation [2]: 2.25% [at 17.1 µM, percent relative to cAMP agonist control]
Potency [3]: inactive
activity change, negative = inhibition [4]: -24.5% [at 30.8 µM]

COc1ccc(-n2c(NC(=O)c3ccco3)c(C#N)c3nc4ccccc4nc32)cc1
Potency [1]: inactive
Potency [2]: inactive
Potency [3]: inactive
Potency [4]: inactive

COc1ccc(OCc2nc3ccccc3n2C(C)c2ccccc2)cc1 (centres undefined)
Potency [1]: inactive
Potency [2]: inactive
Potency [3]: inactive
Potency [4]: inactive

C=CCOC(=O)C1=C(C)NC(C)=C(C(=O)OCC=C)C1c1ccco1
Potency [1]: inactive
activation [2]: 7.19% [at 17.1 µM, percent relative to cAMP agonist control]
Potency [3]: inactive
activity change, negative = inhibition [4]: -5.56% [at 30.8 µM]

COc1ccc(N2Cc3cccc(C(=O)Nc4ccc(C(C)C)cc4)c3C2=O)cc1
Potency [1]: inactive
Potency [2]: inactive
Potency [3]: inactive
Potency [4]: inactive

CCn1c(SCC(=O)N/N=C/C=C/c2ccco2)nnc1-c1ccccc1
Potency [1]: inactive
Potency [2]: inactive
Potency [3]: inactive
Potency [4]: inactive

O=S1(=O)N=C(N(Cc2cccs2)c2ccc(O)cc2)c2ccccc21
Potency [1]: inactive
Potency [2]: inactive
Potency [3]: inactive
Potency [4]: inactive

Cc1cccn2c(=O)c3cc(C#N)c(=NC(=O)c4ccccc4)n(Cc4ccco4)c3nc12
Potency [1]: inactive
activation [2]: 11% [at 17.1 µM, percent relative to cAMP agonist control]
Potency [3]: inactive
activity change, negative = inhibition [4]: 15.9% [at 30.8 µM]

O=c1[nH][nH]c(-c2ccccc2O)c1C(C[N+](=O)[O-])c1ccc(Br)cc1 (centres undefined)
Potency [1]: inactive
Potency [2]: inactive
Potency [3]: inactive
Potency [4]: inactive

C/C(=N\NC(=O)c1ccc(O)cc1)c1cccc(NC(=O)c2ccc(Cl)cc2)c1
Potency [1]: inactive
Potency [2]: inactive
Potency [3]: inactive
Potency [4]: inactive

CCOC(=O)c1c(C)[nH]c(C(=O)OCC(=O)Nc2sccc2C(N)=O)c1C
Potency [1]: inactive
Potency [2]: inactive
Potency [3]: inactive
Potency [4]: inactive

CCCn1cc(SCC(=O)NCc2ccc3c(c2)OCO3)c2ccccc21
Potency [1]: inactive
activation [2]: 0% [at 17.1 µM, percent relative to cAMP agonist control]
Potency [3]: inactive
activity change, negative = inhibition [4]: -3.41% [at 30.8 µM]

O=C1C(Cl)=C(NS(=O)(=O)c2ccc([N+](=O)[O-])cc2)C(=O)c2ccccc21
Potency [1]: inactive
activation [2]: 8.93% [at 17.1 µM, percent relative to cAMP agonist control]
Potency [3]: inactive
activity change, negative = inhibition [4]: 11.7% [at 30.8 µM]

COc1cc(/C=C2\SC(=S)N(CCCCC(=O)O)C2=O)ccc1OS(=O)(=O)c1ccc(C)cc1
Potency [1]: inactive
activation [2]: -4.35% [at 17.1 µM, percent relative to cAMP agonist control]
Potency [3]: inactive
activity change, negative = inhibition [4]: -18.6% [at 30.8 µM]

COc1ccc(OC)c(NC(=O)C2(C)CCN2CCc2ccccc2)c1 (centres undefined)
Potency [1]: inactive
Potency [2]: inactive
Potency [3]: 42.6 µM (active)
Potency [4]: inactive

CCOC(=O)c1c(NC(=O)CSc2nnnn2-c2ccccc2OCC)sc2c1CC(C)(C)NC2(C)C
Potency [1]: inactive
activation [2]: 5.6% [at 17.1 µM, percent relative to cAMP agonist control]
Potency [3]: inactive
activity change, negative = inhibition [4]: -5.37% [at 30.8 µM]

C[C@H]1CN([C@@H](C)CO)S(=O)(=O)c2ccc(Br)cc2O[C@@H]1CN(C)Cc1cccc(F)c1
Potency [1]: inactive
activation [2]: 15% [at 17.1 µM, percent relative to cAMP agonist control]
Potency [3]: inactive
activity change, negative = inhibition [4]: -8.18% [at 30.8 µM]

COc1cc(O)c(C(C)=O)c2c1C=CC(C)(C)O2
Potency [1]: inactive
Potency [2]: inactive
Potency [3]: inactive
Potency [4]: inactive

O=C1c2ccccc2C(=O)C12OC2c1cccc2ccccc12 (centres undefined)
Potency [1]: inactive
Potency [2]: inactive
Potency [3]: inactive
Potency [4]: inactive

Cc1ccc(C(NC(=O)C2CCN(Cc3ccc(Cl)c(Cl)c3)CC2)c2ccccn2)cc1 (centres undefined)
Potency [1]: inactive
Potency [2]: inactive
Potency [3]: inactive
Potency [4]: inactive

CCCCN1CC(c2nc3ccccc3n2CCCCOc2cc(C)ccc2C)CC1=O (centres undefined)
Potency [1]: inactive
Potency [2]: inactive
Potency [3]: inactive
Potency [4]: inactive

Oc1c(C2=NCCNC(C(F)(F)F)=C2)ccc2ccccc12
Potency [1]: inactive
Potency [2]: inactive
Potency [3]: inactive
Potency [4]: inactive

C[C@@]12C(=O)Nc3cc(F)ccc3C(=O)N1[C@H]1c3cc(Br)ccc3OC[C@@H]1[C@@H]2c1ccccc1
Potency [1]: inactive
Potency [2]: inactive
Potency [3]: inactive
Potency [4]: inactive

CS/C(=C\C(=O)c1ccco1)Nc1ccccc1Cl
Potency [1]: inactive
Potency [2]: inactive
Potency [3]: inactive
Potency [4]: inactive

CN(C)c1ccc(-c2[nH][nH]c(=O)c2NC(=O)c2ccccn2)cc1
Potency [1]: inactive
Potency [2]: inactive
Potency [3]: inactive
Potency [4]: inactive

COc1ccc(C(CC(=O)c2ccc(C)cc2)C(C#N)C#N)cc1OC (centres undefined)
Potency [1]: inactive
Potency [2]: inactive
Potency [3]: inactive
Potency [4]: inactive

O=C(NC1CCCCC1)C(c1ccc(-c2ccccc2)cc1)n1c(=O)c(-c2ccco2)nc2ccccc21 (centres undefined)
Potency [1]: inactive
Potency [2]: inactive
Potency [3]: inactive
Potency [4]: inactive

COc1ccc(/C=N/NC(=O)c2[nH]c3ccc(Br)cc3c2-c2ccccc2)c(C(=O)O)c1OC
Potency [1]: inactive
activation [2]: 2.8% [at 17.1 µM, percent relative to cAMP agonist control]
Potency [3]: inactive
activity change, negative = inhibition [4]: 0.744% [at 30.8 µM]

Cc1[nH]n(-c2ccccc2)c(=O)c1C=Nc1ccc(S(=O)(=O)N=C(N)N)cc1
Potency [1]: inactive
Potency [2]: inactive
Potency [3]: inactive
Potency [4]: inactive

Cc1cc(C)c(S(=O)(=O)/N=C2\C=C(Nc3ccc(C(=O)O)cc3)C(=O)c3ccccc32)c(C)c1
Potency [1]: inactive
Potency [2]: inactive
Potency [3]: inactive
Potency [4]: inactive

COc1ccccc1NC(=O)c1ccccc1NS(=O)(=O)c1cccs1
Potency [1]: inactive
Potency [2]: inactive
Potency [3]: inactive
Potency [4]: inactive

CSc1ccccc1C(=O)N(C)C(c1ccccc1)c1ccccc1
Potency [1]: inactive
Potency [2]: inactive
Potency [3]: 26.9 µM (active)
Potency [4]: inactive

CC1OC(CC(=O)O)CC2=C1C(=O)c1c(O)cccc1C2=O (centres undefined)
Potency [1]: inactive
Potency [2]: inactive
Potency [3]: inactive
Potency [4]: inactive

CCN1CCc2c(sc(NC(=O)c3cc4ccccc4cc3OC)c2C(N)=O)C1
Potency [1]: inactive
activation [2]: 8.91% [at 17.1 µM, percent relative to cAMP agonist control]
Potency [3]: inactive
activity change, negative = inhibition [4]: -3.83% [at 30.8 µM]

O=C(CSc1nc(-c2ccccc2)nc2c1Cc1ccccc1O2)Nc1ccc(C(=O)O)cc1
Potency [1]: inactive
Potency [2]: inactive
Potency [3]: inactive
Potency [4]: inactive

CC(C)(C)C1CCc2c(sc3nc(SCC(=O)O)nc(N)c23)C1 (centres undefined)
Potency [1]: inactive
activation [2]: 8.5% [at 17.1 µM, percent relative to cAMP agonist control]
Potency [3]: inactive
activity change, negative = inhibition [4]: -1.53% [at 30.8 µM]

COc1ccc(/C=C/C(=O)Oc2ccc(C)c(C)c2)cc1OC
Potency [1]: inactive
Potency [2]: inactive
Potency [3]: inactive
Potency [4]: inactive

O=C(Nc1ccccc1)C1=C(O)CC(c2ccc(Cl)cc2)N2CCN=C12 (centres undefined)
Potency [1]: inactive
Potency [2]: inactive
Potency [3]: inactive
Potency [4]: inactive

CCOc1ccccc1NC(=O)C1CCN(c2nc(-c3ccc(OC)cc3)no2)CC1
Potency [1]: inactive
activation [2]: 2.09% [at 17.1 µM, percent relative to cAMP agonist control]
Potency [3]: inactive
activity change, negative = inhibition [4]: -14.4% [at 30.8 µM]

Nc1ccccc1C(=O)NNc1c2ccccc2nc2ccccc12
Potency [1]: inactive
Potency [2]: inactive
Potency [3]: inactive
Potency [4]: inactive

O=C(Nc1cccc(Cl)c1)Nc1ccccc1NS(=O)(=O)c1cccs1
Potency [1]: inactive
activation [2]: 0% [at 17.1 µM, percent relative to cAMP agonist control]
Potency [3]: inactive
activity change, negative = inhibition [4]: -19.4% [at 30.8 µM]

Cc1ccc(Nc2nnc(-c3ccc(C)c(S(N)(=O)=O)c3)c3ccccc23)cc1
Potency [1]: inactive
Potency [2]: inactive
outcome [3]: inactive [at 12.7 µM]
Potency [4]: inactive

CCOc1cccc(CNc2ccc(O)cc2)c1OCc1ccc(Cl)cc1
Potency [1]: inactive
Potency [2]: inactive
Potency [3]: inactive
Potency [4]: inactive

COc1ccccc1/C=C1\SC(=S)N(CCC(=O)Nc2ccc(C(=O)O)c(O)c2)C1=O
Potency [1]: inactive
activation [2]: 4.12% [at 17.1 µM, percent relative to cAMP agonist control]
Potency [3]: inactive
activity change, negative = inhibition [4]: -13.3% [at 30.8 µM]

CCOc1cc(CNc2ccc(O)cc2)cc(Cl)c1OCc1ccccc1
Potency [1]: inactive
Potency [2]: inactive
Potency [3]: inactive
Potency [4]: inactive
